The campaign covered roughly 150,000 compounds. About 540 (0.36%) showed an effect of 50% or more. The full list was thinned out, with strong results kept by preference.
system: Plasmodium falciparum; assay: Primary screen in NF54 nanoGlo assay, in single point, at 2uM, 72h; a lower Z score goes with more inhibition; type: functional, Erythrocyte; settings: timepoint 72 hour

Structure (SMILES)	% Inhibition [%]	Z score
CN1CCN(C2(CNc3ncc(F)c(N(C)C)n3)CCCCC2)CC1	7	-1.15
Cc1noc(-c2cccc(NC(=O)c3ccccc3-c3ncc(-c4ccccc4)o3)c2)n1	-8	1.16
CN1CCN(C[C@H]2CCCN(CC(C)(C)N3CCOCC3)C2)CC1	-20	3.47
Cc1cccc2c(-c3n[nH]c4ncnc(N)c34)c[nH]c12	-3	0.47
CC(C)CCC1CCCC1NCCCN1CCOCC1 (stereo not given)	6	-1.29
CNc1cc(C)nc2cc(OC)ccc12	-6	0.97
COc1ccc2c(O)c(Br)c(C)nc2c1	75	-13.24
COc1ccc2nc3cc(Cl)ccc3c(O)c2c1	65	-9.86
COCCN1CC[C@H](CN(C)c2ccnc3cc(Cl)ccc23)C1	98	-17
COCCN1CCC[C@@]2(CCN(c3ccnc4cc(Cl)ccc34)C2)C1	99	-17.32
CN1CCC[C@@H]1CCNc1ncnc2cccc(F)c12	9	-1.43
CCN(Cc1cc(F)ccc1-n1cccn1)CC1CCN(C2CCN(C)CC2)CC1	16	-2.76
CCN(Cc1cccc(OC2CCCC2)c1)CC1CCN(C2CCN(C)CC2)CC1	20	-3.46
COc1ccc2[nH]c(CN(Cc3cccnc3)CC3CCN(C4CCCC4)CC3)c(C)c2c1	1	-0.23
CCN(Cc1cnc(-c2ccccc2C)nc1)CC1CCN(C2CCN(C)CC2)CC1	-7	1.18
CCN(Cc1cnn(-c2cccc(Cl)c2)c1)CC1CCN(C2CCN(C)CC2)CC1	82	-14.12
CCN(Cc1[nH]c2ccc(Cl)cc2c1C)CC1CCN(C2CCN(C)CC2)CC1	85	-14.61
Fc1ccc2ncnc(NC3CCN(C[C@H]4CCOC4)CC3)c2c1	-10	2.15
CN(CCCn1ccnc1)c1ccnc2cc(Br)ccc12	99	-17.18
COc1cccc(-c2nc3cc(C#N)ccc3[nH]2)n1	0	0.04
N#Cc1cccc(Cl)c1N1CCC(O)(CN)CC1	-3	0.43
O[C@@]1(c2c[nH]nn2)CCN(c2ccnc3cc(Cl)ccc23)C1	44	-6.63

Structure (SMILES)	% Inhibition [%]	Z score
NCC1(O)CCN(c2ccnc3cc(F)c(Cl)cc23)CC1	95	-20.37
Cn1c(NCc2ccc(N3N=C(c4ccccc4)C[C@H]3c3ccccc3)cc2)nc2ccccc21	-11	1.96
CN1CCN(CCOc2ccccc2CN2CC3CCC(C2)NC3)CC1 (stereo not given)	-1	0.22
Cc1cnccc1N1CCCN(Cc2ccccc2OCCN2CCN(C)CC2)CC1	96	-19.05
C[C@H]1CCCN(CCOc2ccccc2CN2CCN(c3cccnc3)CC2)C1	-2	0.3
O=C(NC[C@@H](CN1CCCC1)C1CC1)c1ccnn1CC(F)(F)F	-1	0.12
C[C@@H](CS(C)(=O)=O)N(C)c1ncnc2cccc(F)c12	6	-1.06
C[C@H]1CCCN(CCNC(=O)c2ccc(-c3ccc4c(=O)[nH]ccc4c3)cc2)C1	67	-11.64
CN1CCC(N2CCC(CN(CCCn3cccn3)Cc3ccncc3)CC2)CC1	-6	0.97
Clc1ccc2[nH]c3c(c2c1)CCCC3NC1CCN(C2CCOC2)CC1 (stereo not given)	83	-16.55
Cn1ncc(C(F)(F)F)c1CN[C@H]1CCCc2c1[nH]c1ccc(Cl)cc21	-15	2.6
Cc1ccc2[nH]c3c(c2c1)CCCC3NC1CC2CCC1O2 (stereo not given)	-7	1.25
CN1CCC[C@@H](CNc2ccnc3ccncc23)[C@@H]1c1ccnn1C	10	-1.79
COCCCN1CCC(Nc2ncnc3cc(C)c(C)cc23)CC1	96	-16.62
COCCN1CCC(Nc2ncnc3c(C)cccc23)CC1	4	-0.91
COCCN1CCC(Nc2nccnc2NC2CCN(CCOC)CC2)CC1	1	-0.15
COc1ccc(Nc2ncc(CN(C)CCn3ccnc3)s2)cc1	1	-0.26
COCCN1CC[C@H](CNC2CCN(c3ncc4ccc(F)cc4n3)CC2)C1	58	-10.01
CCc1cc(Nc2ccc(N3CCOCC3)nc2)nc(-c2ccncc2)n1	56	-9.65
CCc1cc(NC2CCN(CC(F)F)CC2)nc(-c2ccncc2)n1	4	-0.75
NCCc1cccc(CN2CCC[C@H](CN3CCCCC3)C2)c1	3	-0.52
CN1CCC(N2CCN(Cc3c(Cl)ccc(O)c3Cl)CC2)CC1	-11	1.6

Structure (SMILES)	% Inhibition [%]	Z score
O=C(NCc1ccc(N2CCNCC2)c(F)c1)c1ccc(-c2noc(C(F)(F)F)n2)cc1	67	-11.53
O[C@H]1CCN(Cc2cccc(NCc3cn4ccnc4s3)c2)C1	52	-7.83
OC1CCN(Cc2cccc(NCc3cccc(OCCn4ccnc4)c3)c2)CC1	-3	0.55
CCNc1cc(C)nc(NCCNC(=O)Nc2cc(F)cc(F)c2)n1	79	-17.07
CCNc1cc(C)nc(NCCNC(=O)c2cc(-n3cccn3)nc(C)n2)n1	-1	0.15
CCNc1nc(C)cc(Nc2ccc(NC(=O)Nc3ccc(F)cc3F)cc2)n1	96	-20.77
NS(=O)(=O)Cc1cccc(NC(=O)c2cc(F)cc3c(=O)c4cccc(F)c4[nH]c23)c1	-8	1.68
CN(C)Cc1ccccc1NC(=O)c1cccc2c(=O)c3ccccc3[nH]c12	-2	0.38
COc1cc2nc(NCC3(N4CCN(C)CC4)CCCC3)cc(C)c2cc1OC	55	-8.35
COc1cc2nc(N3CCC(CN4CCN(C)CC4)CC3)cc(C)c2cc1OC	-2	0.44
CC(C)CCOc1ccc2[nH]c(-c3cc(N4CCC[C@@H]4CS(C)(=O)=O)ccn3)cc2c1	97	-20.97
CCOc1cc2nccc(N3C[C@H]4CN(C)C[C@H]4C3)c2cc1OCC	99	-21.22
O=C1c2cccc3cccc(c23)C(=O)N1CCc1nc2ccccc2s1	-1	0.09
COCC(O)CN1CCC(NC2CCCNc3ccccc32)CC1 (stereo not given)	-7	1.28
O=C(c1cc(-c2ccccc2)[nH]n1)N1CCC(c2nc3cc(C(F)(F)F)ccc3s2)CC1	3	-0.4
O[C@H]1CCN(Cc2ccccc2CNc2cccc(-n3ccnc3)n2)C1	94	-14.28
O[C@@H]1CCCCC[C@H]1Nc1cccc(-n2ccnc2)n1	-11	1.62
CCN1CCC[C@H](Nc2cccc(-n3ccnc3)n2)C1	46	-6.91
CCn1nc(C(C)C)cc1C(=O)Nc1ccc(CC(=O)NC2CC2)cc1	3	-0.75
Cc1cc(=O)[nH]c(-n2nc(C)cc2NC(=O)[C@H](C)n2nc3c(cc2=O)CCC3)n1	-7	1.4
Cc1cc(=O)[nH]c(-n2nc(C)cc2NC(=O)C(=O)N2CCC[C@H](C)C2)n1	4	-0.54
COC(=O)c1cn(CCNc2ccnc3cc(Cl)ccc23)cc2c(O)nnc1-2	97	-19.19

Structure (SMILES)	% Inhibition [%]	Z score
Nc1cc(N2CCC(c3nc4cc(F)ccc4[nH]3)CC2)nc(N2CCOCC2)n1	52	-10.32
Nc1cc(N2CCC(N3CCc4ccccc4C3)CC2)nc(N2CCOCC2)n1	5	-0.91
Cc1cc(NC[C@H](O)COc2ccc(F)cc2)nc2ccccc12	68	-11.87
Cn1nnc(C(=O)N2CCCCC23CCCCCC3)n1	64	-13.81
CCN1C[C@H](Nc2nc(C)nc3sccc23)[C@@H](OC)C1	99	-21.25
CN(C)C1CCN(CCN[C@H]2CCc3ccc(F)cc32)CC1	87	-15.32
COc1ccc(C(O)CNC2CCc3ccc(F)cc32)cc1 (stereo not given)	0	0.04
Cc1cnccc1NCCNc1nc(C(C)(C)C)nc2c1cnn2C	20	-3.05
Cc1cc(=O)n(CCN2CCN(C(=O)c3ccc[nH]3)CC2)c(=O)[nH]1	-9	1.92
COc1ccc2cc(-c3cc(N)ccn3)[nH]c2c1	54	-11.7
NC(=O)[C@H]1CCCN(CCCNc2cc(C(F)(F)F)nc(N3CCCC3)n2)C1	-5	0.88
COc1ccc2c(C)cc(NCCCN3CCC[C@H](C(N)=O)C3)nc2c1	57	-8.7
Cc1cc(NCCCN2CCC(C(=O)O)CC2)nc2ccccc12	-15	2.33
c1ccc(CN2CCC(CCNC[C@@H]3CCCN4CCCC[C@H]34)CC2)cc1	57	-10.03
Fc1ccc2c(CCNCc3cnn(-c4ccccc4)c3)c[nH]c2c1	-3	0.71
CCN1CCN(c2ccccc2CNCCC2CCN(C)CC2)CC1	27	-4.06
CN1CCN(CC[C@H]2CCCCN2Cc2cnn(-c3ccc(F)cc3)c2)CC1	3	-0.51
c1ccc2c(CNCCC3CCN(c4ccncc4)CC3)csc2c1	80	-17.16
Fc1ccc(-n2cc(CNCCC3CCN(c4ccncc4)CC3)cn2)cc1	91	-15.93

Source: ChEMBL document CHEMBL5308541, “MAIP: An Open-Source Tool to Enrich High-Throughput Screening Output and Identify Novel, Druglike Molecules with Antimalarial Activity” (ACS Med Chem Lett, 2023)
